# Experimental data: paper PMC5540273 (PLoS ONE, 2017)
# Tested on: CSNK1A1L
# Conditions: concentration: 1 μM, replicates: in singlicate; n = 1
# 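Also: KINOMEscan kinase panel screen.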
row,SMILES,%Inh [%]
1,COc1ccc(NC(=O)Nc2ccc(C)c(-c3ccc(C(=O)Nc4ccncc4)cc3)c2)cc1 [GSK1398475],3
2,Clc1ccc(-c2cc(-c3c[nH]nc3-c3ccccn3)ccn2)cc1 [GW681251],1
3,CC(C)(C)OC(=O)NC1CCCN(c2cc(-c3ccc4c(N)n[nH]c4c3)nc(N)n2)C1 (stereo not drawn) [GSK2286096],0
4,CSc1ccc(NC2=C(c3ccccc3Cl)C(=O)NC2=O)cc1 [SB-342411],0
5,COC(=O)c1cccc(NC(=O)NCCNc2ccnc(Nc3ccc(F)cc3)n2)c1 [GSK1379883],4
6,Fc1cccc(COc2ccc(Nc3ncnc4sc(-c5ccc[nH]5)cc34)cc2Cl)c1 [GW707818],0
7,c1ccc(-c2ccc3c(-c4ccnc(Nc5ccc6c(c5)OCCO6)n4)cnn3n2)cc1 [GW818941],0
8,Fc1cccc(COc2ccc(Nc3ncnc4cc[nH]c34)cc2Cl)c1,6
9,COc1cc2c(Nc3cccc(NC(=O)c4ccccc4)c3)ncnc2cc1OCCCN1CCOCC1 [GSK223810],63
10,COc1ccc(NC(=O)c2ccc(-c3cc(-c4nnc(C)o4)ccc3C)cc2)cc1 [GW595885],5
11,Cl.Fc1ccccc1COc1ccc(Nc2ncnc3ccc(-c4nnc(C(F)(F)F)o4)cc23)cc1Cl [GW424170],0
12,CNc1nccc(-c2c(-c3ccc(F)cc3)ncn2CCCN2CCOCC2)n1 [SB-222516],2
13,Cc1cc(N2CCC(NS(=O)(=O)c3ccc(F)cc3)CC2)nc(Nc2cccc(C#N)c2)n1.O=C(O)C(F)(F)F [GSK1653537],35
14,Cn1ccc2ncnc(Oc3ccc(NC(=O)Nc4cccnc4)c(Cl)c3)c21,10
15,O=C(c1ccc(-c2cc(-c3c[nH]nc3-c3ccccn3)ccn2)cc1)N1CCCC1 [GW792479],0
16,Nc1nc(-c2ccc3c(N)n[nH]c3c2)cc(N2CCC[C@@H](C(=O)Nc3ccccc3)C2)n1.O=C(O)C(F)(F)F.O=C(O)C(F)(F)F [GSK2288359],0
17,Cl.Cl.c1ccc(-c2cc3ccncc3cc2OC2CCNCC2)cc1 [GSK1122999],23
18,Fc1ccc(-c2ncn(CCCNCc3ccccc3)c2-c2ccncc2)cc1,22

row,SMILES,%Inh [%]
1,CCn1c(-c2ccncc2)nc2cnccc21 [SB-735216],10
2,C[C@H]1CC[C@@H](C(=O)Nc2ccccc2)CN1c1cc(-c2ccc3c(N)n[nH]c3c2)nc(N)n1 [GSK2283293],16
3,NC(=O)c1sc(-n2cnc3ccccc32)cc1OCc1ccccc1F [GSK1024306],0
4,Cl.Cn1ccc(-c2cccc(Nc3ccnc4cc(-c5nccs5)ccc34)c2)n1 [GW525701],5
5,FC(F)(F)c1cc(Nc2nccc(-c3c(-c4ccc(Cl)cc4)nn4ncccc34)n2)ccc1Cl [GW829351],0
6,N#Cc1ccc(Oc2ccc(Nc3ncnc4cc[nH]c34)cc2Cl)cc1,15
7,OCCOCCn1ccc2ncnc(Nc3ccc(Oc4cccc(Cl)c4)c(Cl)c3)c21,0
8,Fc1cccc(COc2ccc(Nc3ncnc4nn5ccccc5c34)cc2Cl)c1 [GW689066],0
9,Nc1nc(-c2ccccn2)c(-c2ccnc3ccccc23)s1 [GW548057],38
10,CCCc1ccc(S(=O)(=O)NC2CCN(c3ccnc(Nc4ccc(OC)cc4)n3)C2)cc1 (stereo not drawn) [GSK1379737],7
11,Cc1ccc(O)cc1Nc1cc(C(F)(F)F)nc2ccc(-c3ccncc3)cc12 [GW630823],23
12,CNc1nccc(-c2c(-c3ccc(F)cc3)ncn2C2CCN(C)CC2)n1 [SB-222903],38
13,Nc1nc(-c2cccnc2)c(-c2ccnc3ccccc23)s1 [GW684083],9
14,O=C(Nc1ccccc1)Nc1ccc(Oc2ccc3nccn3n2)cc1,6
15,CC(C)(C)c1ccc(-n2cnc3c(N)ncnc32)cc1 [SKF-97263],17
16,Cc1ccc(NC(=O)c2cccc(C#N)c2)cc1-c1ccc(C(=O)Nc2ccncc2)cc1 [GSK1398463],15
17,Cc1ccc(C)c(NC(=O)NCCNc2ccnc(Nc3ccc(F)cc3)n2)c1 [GSK1379878],0
18,Nc1nccc2scc(-c3ccc4c(c3)CCN4C(=O)Cc3cc(F)ccc3F)c12 [GSK2587663],1
